± gives the standard deviation of the averaged measurements.

These results are taken from the supplement of paper PMC9262897, “Low-cost anti-mycobacterial drug discovery using engineered E. coli” (Nature Communications, 2022).

Assay in all cases: growth (OD600 after 10 h); higher = more growth (less inhibition)
For assay [1], the system named is E. coli TESEC Alr+ wild-type control. Conditions: compound 0.1 mM; raw OD600 reference: median of DMSO wells 0.241, cell-free background 0.041. The protocol: (§1)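 TESEC Mtb Alr E. coli, or the Alr+ wild-type control, in 384-well plates with Prestwick library compounds at 0.1 mM and 1% DMSO, across arabinose induction levels of 1E3 to 1E7 nM. Growth is read as OD600 after 10 h at 37 °C in triplicate biological replicates.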

Assay [2] has as its system E. coli TESEC Mtb Alr. Conditions: compound 0.1 mM. Here is the method: as §1
A further assay relates to E. coli TESEC Mtb Asd. Particulars: compound 0.1 mM. Here is the method: (§2)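 TESEC E. coli strains in which the native enzyme is deleted and replaced by arabinose-inducible Mtb Asd, DapB, CysH or TrpD, each grown in its selective medium. Strains were screened against the Prestwick library at 0.1 mM and 1% DMSO in 384-well format at low and high arabinose induction. Growth is read as OD600 after 10 h in triplicate.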

For a further assay, the system named is E. coli TESEC Mtb DapB. Conditions: compound 0.1 mM. Here is the method: as §2
Assay [3] relates to E. coli TESEC Alr+ wild-type control. Particulars: compound 0.1 mM; raw OD600 reference: median of DMSO wells 0.49, cell-free background 0.052. The protocol: (§3)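 TESEC Mtb Alr E. coli (ΔaraC ΔtolC ΔentC Δalr ΔdadX, arabinose-inducible Mtb Alr) or the Alr+ wild-type control strain, grown in defined M9-fructose medium without D-alanine in 96-well plates with Prestwick library compounds at 0.1 mM and 1% DMSO. Low Alr induction is 0.1 µM arabinose and high induction is 10 mM arabinose.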

The subject of assay [4] is E. coli TESEC Mtb Alr. Conditions: compound 0.1 mM. Here is the method: as §3
This is another data set of the same source.

Where [5] appears, read: arabinose 1000 nM, raw OD600 reference: median of DMSO wells 0.294, cell-free background 0.041.
[6] abbreviates: arabinose 10000 nM, raw OD600 reference: median of DMSO wells 0.264, cell-free background 0.041.
[7] abbreviates: arabinose 100000 nM, raw OD600 reference: median of DMSO wells 0.201, cell-free background 0.041.
Where [8] appears, read: arabinose 1000000 nM, raw OD600 reference: median of DMSO wells 0.193, cell-free background 0.041.
The mark [9] stands for this setting: arabinose 10000000 nM, raw OD600 reference: median of DMSO wells 0.146, cell-free background 0.041.
The mark [10] stands for this setting: arabinose induction (level): High, raw OD600 reference: median of DMSO wells 0.331, cell-free background 0.041.
[11] abbreviates: arabinose induction (level): Low, raw OD600 reference: median of DMSO wells 0.417, cell-free background 0.041.
Where [12] appears, read: arabinose induction (level): High, raw OD600 reference: median of DMSO wells […], cell-free background 0.041.
Where [13] appears, read: arabinose induction (level): Low, raw OD600 reference: median of DMSO wells 0.227, cell-free background 0.041.
[14] abbreviates: arabinose 100 nM, raw OD600 reference: median of DMSO wells 0.413, cell-free background 0.052.
Setting [15] is: arabinose 10000000 nM, raw OD600 reference: median of DMSO wells […], cell-free background 0.052.

Consider `O=C(O)CCNC(=O)c1ccc(/N=N/c2ccc(O)c(C(=O)O)c2)cc1` [Balsalazide Sodium], for which the growth in assay [1] came to 0.276 ± 0.0079; in the assay on E. coli TESEC Mtb Alr [2] (setting [5]) it was 0.318 ± 0.0085; in the assay with E. coli TESEC Mtb Alr [2] (setting [6]) it was 0.2664 ± 0.0024; in the assay on E. coli TESEC Mtb Alr [2] (setting [7]) it was 0.213 ± 0.0045; in the assay with E. coli TESEC Mtb Alr [2] (setting [8]) it was 0.206 ± 0.0036; with E. coli TESEC Mtb Alr [2] (setting [9]) it was 0.138 ± 0.0021. Also, the growth is 0.252 ± 0.008 with E. coli TESEC Mtb Asd (setting [10]); 0.434 ± 0.012 with E. coli TESEC Mtb Asd (setting [11]); 0.232 ± 0.0039 with E. coli TESEC Mtb DapB (setting [12]); 0.241 ± 0.014 with E. coli TESEC Mtb DapB (setting [13]); 0.465 ± 0.057 in assay [3]; 0.394 ± 0.035 in the assay with E. coli TESEC Mtb Alr [4] (setting [14]). Further, the growth with E. coli TESEC Mtb Alr [4] (setting [15]) came to 0.378 ± 0.014.
For `O=C1O[C@H]([C@@H](O)CO)C(O)=C1O` [Ascorbic acid], the growth in assay [1] turned out to be 0.255 ± 0.0052; in the assay on E. coli TESEC Mtb Alr [2] (setting [5]) it was 0.303 ± 0.0086; in the assay on E. coli TESEC Mtb Alr [2] (setting [6]), 0.249 ± 0.007; with E. coli TESEC Mtb Alr [2] (setting [7]) it was 0.22 ± 0.043; in the assay on E. coli TESEC Mtb Alr [2] (setting [8]) it was 0.186 ± 0.0041; in the assay with E. coli TESEC Mtb Alr [2] (setting [9]), 0.157 ± 0.0037. In addition, the growth came out at 0.374 ± 0.076 with E. coli TESEC Mtb Asd (setting [10]); 0.445 ± 0.06 in the assay with E. coli TESEC Mtb Asd (setting [11]); 0.187 ± 0.0051 with E. coli TESEC Mtb DapB (setting [12]); 0.209 ± 0.0043 with E. coli TESEC Mtb DapB (setting [13]); 0.483 ± 0.056 in assay [3]; 0.387 ± 0.024 in the assay on E. coli TESEC Mtb Alr [4] (setting [14]). Also, the growth in the assay with E. coli TESEC Mtb Alr [4] (setting [15]) came to 0.35 ± 0.028.
On to `C=C1/C(=C\C=C2/CCC[C@]3(C)[C@@H]([C@H](C)/C=C/[C@@H](O)C4CC4)CC[C@@H]23)C[C@@H](O)C[C@@H]1O` [Calcipotriene], for which the growth worked out at 0.0539 ± 0.0078 in assay [1]; 0.0502 ± 0.0045 in the assay on E. coli TESEC Mtb Alr [2] (setting [5]); 0.0544 ± 0.0042 in the assay on E. coli TESEC Mtb Alr [2] (setting [6]); 0.0504 ± 0.0018 in the assay with E. coli TESEC Mtb Alr [2] (setting [7]); 0.0524 ± 0.0013 in the assay on E. coli TESEC Mtb Alr [2] (setting [8]); 0.056 ± 0.0013 in the assay with E. coli TESEC Mtb Alr [2] (setting [9]). Further, the growth in the assay with E. coli TESEC Mtb Asd (setting [10]) was determined as 0.0646 ± 0.0023; with E. coli TESEC Mtb Asd (setting [11]), 0.0613 ± 0.0049; in the assay with E. coli TESEC Mtb DapB (setting [12]), 0.158 ± 0.078; in the assay with E. coli TESEC Mtb DapB (setting [13]), 0.0652 ± 0.0025; in assay [3], 0.0607 ± 0.0046; with E. coli TESEC Mtb Alr [4] (setting [14]), 0.234 ± 0.12. For the same compound, in the assay with E. coli TESEC Mtb Alr [4] (setting [15]), the growth turned out to be 0.0671 ± 0.0016.
In the case of `C[N+](C)(C)CCOC(N)=O` [Carbachol], the growth in assay [1] came out at 0.251 ± 0.0053; with E. coli TESEC Mtb Alr [2] (setting [5]) it was 0.309 ± 0.014; with E. coli TESEC Mtb Alr [2] (setting [6]), 0.284 ± 0.02; with E. coli TESEC Mtb Alr [2] (setting [7]), 0.177 ± 0.0065; in the assay on E. coli TESEC Mtb Alr [2] (setting [8]) it was 0.186 ± 0.006; in the assay with E. coli TESEC Mtb Alr [2] (setting [9]), 0.164 ± 0.0027. Also, the growth in the assay with E. coli TESEC Mtb Asd (setting [10]) stood at 0.475 ± 0.0086; in the assay on E. coli TESEC Mtb Asd (setting [11]), 0.438 ± 0.051; in the assay on E. coli TESEC Mtb DapB (setting [12]) it was 0.194 ± 0.0084; with E. coli TESEC Mtb DapB (setting [13]) it was 0.26 ± 0.028; in assay [3], 0.492 ± 0.011; in the assay with E. coli TESEC Mtb Alr [4] (setting [14]) it was 0.409 ± 0.023. Also, the growth in the assay on E. coli TESEC Mtb Alr [4] (setting [15]) amounted to 0.364 ± 0.014.
